# NS1 function inh – blocks influenza NS1 protein function | actives 0.4% (n = 270,000) | Potency, µM (titrated, usually from 46.1 µM), without a hit: top-dose activity, positive = more growth; calls by dose curve; further: potency means the concentration at half of the fitted maximal effect; actives are rising curves; nearly all actives have a fitted effect of over 50% in size
#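 OD600 was taken as the measure of yeast growth restored by compound in an NS1-expressing S. cerevisiae strain. Cells had been washed out of glucose medium and diluted 1:100 into galactose -URA medium, pH 6.0.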
# SARS PLP yeast – blocks SARS-CoV papain-like protease in a yeast assay; S. cerevisiae expressing SARS-CoV PLpro, growth rescue; Potency, µM (highest dose often 32.9 µM), for the others: at the top dose activity, positive = growth rescue, most hits filed as activators; actives 0.19% (n = 330,000); AID 485353; calls by dose curve; further: potency means the concentration at half of the fitted maximal effect; 0% is about no effect; nearly all actives have a fitted effect of over 55% in size
# Pf growth 96h – P. falciparum growth inhibition at 96 hour, primary screen for plastid delayed-death inhibitors; Potency, µM (highest dose often 28.7 µM), without a hit: at the highest dose activity change, negative = inhibition, hits mostly inhibitors; P. falciparum luciferase reporter growth, 96 h; actives 6.9% (n = 320,000); further: potency means the concentration at half of the fitted maximal effect; on the % scale 0 is the no-effect control and ±100 the full control effect
#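 Two-generation exposure (96 h) targets delayed-death phenotype. Reporter parasites carrying integrated firefly luciferase, in red cells at 2% hematocrit and 0.05% parasitemia final, kept at 37 C, 5% CO2; luminescence loss indicates inhibition.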
# Pf growth 48h – inhibits P. falciparum growth in the first generation, 48 h | actives 5.9% (n = 310,000) | Potency, µM (doses to about 28.7 µM), without a hit: at the highest dose activity change, negative = inhibition, actives largely listed as inhibitors | P. falciparum luciferase growth in erythrocytes, 48 h; further: potency means the concentration at half of the fitted maximal effect; on the % scale 0 is the no-effect control and ±100 the full control effect
#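 Luminescence readout; reporter = integrated firefly luciferase in P. falciparum. RBC culture at 2% hematocrit, 0.1% parasitemia final, 37 C/5% CO2; decreased signal taken as growth inhibition.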
# Shiga inhibitor – inhibitors of Shiga toxin in Vero cells; Vero cells, Shiga toxin protein synthesis inhibition reporter; inhibition, % at 38.7 µM; actives 9.2% (n = 290,000); AID 2315; in the data active means inhibition mostly above about 28%, no sharp cut-off; inactive means mostly below about 43%; further: 0% is about no effect
# Cycloheximide cs – counter-screen for Shiga toxin inhibitors: cycloheximide protein synthesis inhibition; AID 2314; actives 12% (n = 300,000); cell reporter, cycloheximide protein synthesis inhibition counterscreen; max response, %; in the data active means max response mostly above about 13%, no sharp cut-off; inactive means mostly below about 14%; further: read at 38.3 µM for the half of the compounds with a filed dose; 0% is about no effect
# * marks the source's active call; other numbers are inactive results; u = inconclusive; x = not tested or not shown; [ ] = remark or other dose. Only some compounds are listed: those with a hit (about 21% of all), similar ones and a draw of the others. Unless noted, the call rests on the fitted dose curve; in most records, active means well fitted inhibition curve with a large enough effect; inconclusive means small, poorly fitted or top-dose-only effect, or another doubt; inactive means no such curve, though single readings can be large or run the other way.
SMILES,NS1 function inh,SARS PLP yeast,Pf growth 96h,Pf growth 48h,Shiga inhibitor,Cycloheximide cs
Cc1c(C(=O)OCC(=O)N2C(C)CCCC2C)oc2ccccc12 (centres undefined),-41%,5%,91%,194%,96*,50*
Cc1ccc(/C=N/Nc2cc(C)nc(N3CCOCC3)n2)cc1,3%,0%,-1%,30%,12,-2
COc1ccc(C(=O)c2c(NC(C)=O)sc3c2CCN(C(=O)OC(C)(C)C)C3)cc1,3%,-1%,9.3µM*,8.3µM*,-3,1
CN1C(=O)NC(c2ccccc2[N+](=O)[O-])C2=C1CC(C)(C)CC2=O (centres undefined),12%,2%,9.3µM*,-8%[0.00184 µM],-13,-3
CC#CC(=O)N1CCC(n2nccc2NC(=O)c2ccc3c(c2)OCO3)CC1,3%,2%,u,-16%,72*,23*
COc1ccccc1CCN1C(=S)NC(C)(C)CC1(C)O (centres undefined),-36%,9%,9.3µM*,u,-12,-5
CCN1CCN(CCCNC(=O)c2csc3c2CCCCC3)CC1,u,x,15µM*,2%,-14,-2
CN(/N=C/c1cc(Cl)cc(Cl)c1O)C(=S)NC(C)(C)C,-57%,-3%,u,u,-2,-3
C=CCn1c(SCC(=O)Nc2cc(OC)c(NC(=O)c3ccco3)cc2OC)nnc1-c1ccncc1,16%,-6%,u,24%,11,1
CC[C@]12c3[nH]c4cc(CCC(=O)N(C)C)ccc4c3CCN1C(=O)[C@@H](CC(=O)NC(C)(C)C)C[C@@H]2C(=O)N1CCN(C(=O)c2ccco2)CC1,x,-16%,x,x,x,x
CC(=O)OCC(=O)[C@@]1(O)[C@H](OC(C)=O)C[C@H]2[C@@H]3CCC4=CC(=O)C=C[C@]4(C)[C@@]3(F)[C@@H](O)C[C@@]21C,x,x,x,x,12,-3
Cc1ccc(S(=O)(=O)N2CCC(=O)CC2)cc1,-1%,0%,15%,1%,6,-2
CCOC(=O)CSc1nc2ccsc2c(=O)n1C1CCN(C(=O)OCC)CC1,-73%,-1%,u,u,23,1
Cc1ccc(N(C(=O)Nc2ccccc2)C2=NCC(C)S2)cc1 (centres undefined),-34%,2%,-13%,44%,91*,23*
N#CCCN(C(=O)COc1ccc(C#N)cc1)c1ccc(F)cc1,x,1%,3%,u,-8,-2
O=C(NCc1ccccn1)c1cc(-c2ccccc2)on1,-7%,-3%,u,76%,141*,36*
Cc1ccc(C(=O)Nc2sc(C)c(-c3ccccc3)c2C(N)=O)cc1[N+](=O)[O-],8%,5%,141%[5.75 µM],223%,127*,62*
COc1ccccc1NC(=O)c1ccc(NC(=O)CN2CCCC2)cc1,-1%,-3%,11%,1%,-1,9
Cc1ccc(N2CC(NC(=O)C(=O)c3c(C)[nH]c4ccccc34)CC2=O)cc1C (centres undefined),x,-1%,u,u,x,x
CCOc1ccc(N(CC(=O)NCc2ccco2)S(=O)(=O)c2ccc(OC)c(OC)c2)cc1,18%,-1%,24%,12µM*,14,4
O=C(c1ccco1)N1CCc2ccccc21,x,-2%,0%,180%,66*,35*
Cc1ccc(/C=C2/SC(=S)N(CCC(=O)N3CCN(C)CC3)C2=O)cc1,-1%,0%,12µM*,u,8,-3
CN(CC(=O)Nc1ccc(S(=O)(=O)N2CCCC2)cc1)Cc1ccc(Cl)cc1Cl,-31%,-24%,u,u,-11,-2
Cn1cccc1CC(=O)NNC(=O)Nc1ccccc1F,x,-1%[6.58 µM],-5%,6%,x,x
CCNC(=O)C(=O)NCc1ccncc1,0%,0%,2%,2%,-5,-2
SMILES,NS1 function inh,SARS PLP yeast,Pf growth 96h,Pf growth 48h,Shiga inhibitor,Cycloheximide cs
Cc1ccc(NC(=O)c2cccc(-n3cnnn3)c2)cc1Cl,x,3%,u,9.3µM*,x,x
CN(Cc1ccc(F)cc1)C(=O)c1cccc(S(=O)(=O)N2CCN(c3ccc(F)cc3)CC2)c1,x,-3%,u,-44%,x,x
O=C(CCSc1ccccc1)Nc1nc2c(s1)CCCC2,0%,-6%,x,48%,162*,31*
CNc1c(NS(=O)(=O)c2ccc(OC)c(Cl)c2)c(=O)oc2ccccc12,-6%,5%,60%,-8%,15,9
CC(=O)c1c(C)[nH]c(C(=O)COC(=O)c2ccc(Cl)nc2)c1C,x,2%,-24%,-10%,x,x
CC1(C)CC(=O)c2sc(NC(=O)CCS(=O)(=O)c3ccccc3)nc2C1,-11%,0%,-24%,8%,16,30*
Cc1ccc2c(c1)cc1c(=O)n(CC(=O)N3CCCC3)nc(C)n12,0%,7%,u,15%,22,5
CCOC(=O)C1(CCc2ccccc2)CCN(C(=O)[C@@H]2C[C@@H](C)NC(=S)N2)CC1,7%,-3%,u,u,15,13*
CCn1c(=O)c(-c2nc3ccccc3[nH]2)c(O)c2ccccc21,x,-1%,u,-17%,35,22*
CCOC(=O)[C@H]1[C@H]2COc3ccc(C)cc3[C@@H]2N2C(=O)CN(Cc3ccc(C)cc3)C(=O)[C@@]12C,x,-3%,u,u,x,x
c1ccc(Nc2nc(N3CCCCC3)nc(N3CCCCC3)n2)cc1,-47%,-2%,9.3µM*,x,-19,-2
CC(=O)Nc1ccccc1C(=O)C(=O)Nc1ccc(C(=O)N2CCOCC2)cc1,x,-2%,-20%,81%,10,7
O=C(Nc1sc2c(c1C(=O)O)CCCCC2)c1ccccc1,-47%,-5%,u,-1%,104*,42*
COc1ccc(/C=N/N2CCN(c3ccccc3)CC2)cc1Br,7%,4%,u,5%,-17,2
COc1cccc(C(=O)Nc2ccc(N3CCN(S(C)(=O)=O)CC3)cc2)c1,5%,-4%,57%,x,26,13
N#C/C(=N\Nc1ccc(Cl)cc1)C(=N)N1CCCCCC1,x,-2%,0%,351%,145*,43*
CCCN1CCC(=O)N([C@H](CSc2ccc(Br)cc2)c2ccccc2)CC1,-7%,-1%,u,0%,19,35*
CCOC(=O)Cc1nnc(NC(=O)Nc2ccccc2)s1,6%,-2%,-10%,6%,31,16

# Screens as filed in PubChem BioAssay.
